This note sets out measurements from PubChem BioAssay (Tox21).

Assay [1] in a line: Nuclear factor erythroid 2-related factor 2/antioxidant responsive element (Nrf2/ARE) small molecule agonists: qHTS cell viability counter screen in human keratinocytes (AID 1919968; active = well fitted curve in the direction sought with a large enough effect in the repeat runs; an effect the other way counts as inactive or inconclusive; also: nearly all actives have a fitted effect of over 55% in size; also: potency is read from the fitted curve at half-maximal effect). In short, it runs like this:
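KeratinoSens HaCaT cells, 1,500/well, preincubated 5 h, then exposed to compounds in DMSO for 23 h at 37 C/5% CO2. Viability read as CellTiter-Fluor fluorescence after 1 h, in the same wells as the ARE-luciferase read.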
A general note: qHTS replaces the single test concentration by a dilution series.

Assay [2] in a line: Nuclear factor erythroid 2-related factor 2/antioxidant responsive element (Nrf2/ARE) small molecule agonists: luciferase reporter gene qHTS assay in human keratinocytes (AID 1919969). Also: nearly all actives have a fitted effect of over 35% in size. Also: potency is read from the fitted curve at half-maximal effect. A general note: In a reporter assay the amount or activity of a reporter protein is the signal.
Assay [3] concerns the target Gonadotropin-releasing hormone receptor (Homo sapiens) (UniProt P30968). As to the kind of experiment: Human gonadotropin-releasing hormone receptor (GnRHR) small molecule agonists, calcium flux assay in GnRHR-HEK293 cells (AID 1920063). Also: nearly all actives have a fitted effect of over 35% in size. In short, it runs like this:
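HEK293 cells stably expressing human GnRHR were dye-loaded for 1 h at 37 C. Compound was added in agonist mode and fluorescence (Ex/Em 480/540) recorded kinetically for 3 min. Fifteen concentrations, triplicates.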
In general terms: A change in cytosolic calcium serves as a functional read-out for many receptors and channels.

Assay [4] concerns the target KiSS-1 receptor (Homo sapiens) (UniProt Q969F8). As to the kind of experiment: Human kisspeptin (KISS1R) small molecule agonists, calcium flux assay in KISS1R-HEK293 cells (AID 1920064; active = well fitted curve in the direction sought with a large enough effect in the repeat runs; an effect the other way counts as inactive or inconclusive). In short, it runs like this: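 HEK293 cells stably expressing human KISS1R were loaded with calcium dye for 1 h at 37 C, then given compound; fluorescence (Ex/Em 480/540) was read kinetically for 3 min. Fifteen concentrations, triplicate.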

Assay [5] in a line: G protein-coupled receptor (GPCR) small molecule agonists, calcium flux assay: HEK293 wild type cell line counter screen (AID 1920065). The method in brief:
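Wild-type HEK293 cells plated 18 h, loaded with calcium dye 1 h at 37 C, then compounds added in agonist mode (ATP as positive control). Kinetic fluorescence Ex/Em 480/540 recorded 3 min at 1 sec intervals; 15 concentrations, triplicate.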

Assay [6] can be described thus: p53 small molecule agonists, cell-based qHTS assay with human liver microsomes (AID 1963577). In short, it runs like this: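 Fluorescence of the beta-lactamase reporter in p53RE-bla cells, detected with LiveBLAzer substrate (2 h, room temperature, dark), served as the read-out after 16 h compound exposure at 37 C with human liver microsomes and NADPH, each 0.5 mg/mL final.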

Assay [7] in a line: p53 small molecule agonists, cell-based qHTS assay with rat liver microsomes (AID 1963578). The method in brief:
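Cells carrying a p53 response element–beta-lactamase reporter were plated and rested 5 h, then dosed with compound in DMSO plus rat liver microsomes and NADPH, each at 0.5 mg/mL final. After 16 h at 37 C, LiveBLAzer substrate was added for 2 h.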

Assay [8] can be described thus: p53 small molecule agonists, cell-based qHTS assay with human liver microsomes: qHTS cell viability counter screen (AID 1963579). Also: nearly all actives have a fitted effect of over 45% in size. The method in brief:
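Cytotoxicity counter screen: p53RE-bla, 4,000 cells/well; 5 h settle, 37 C/5% CO2; cpd + HLM 0.5 mg/mL + NADPH 0.5 mg/mL (final); 16 h, 37 C; CellTiter-Glo, 30 min RT, luminescence.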

Assay [9] in a line: p53 small molecule agonists, cell-based qHTS assay: qHTS cell viability counter screen (AID 1963581). Also: nearly all actives have a fitted effect of over 45% in size. In short, it runs like this: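 p53RE-bla HCT-116 cells, compounds added 5 h after plating and incubated 16 h at 37 C. Cytotoxicity measured in the same wells as intracellular ATP by CellTiter-Glo luminescence after 30 min at room temperature.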
The nature of assay [10]: p53 small molecule agonists, cell-based qHTS assay (AID 1963582; active = well fitted activation curve with a large enough effect in the signal ratio in the repeat runs, not every such curve was filed as active; the % refers to the signal ratio; also: potency is read from the fitted curve at half-maximal effect). In short, it runs like this: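 p53RE-bla reporter cells, compounds added in DMSO after 5 h plating, incubated 16 h at 37 C. Beta-lactamase read via 2 h room-temperature LiveBLAzer B/G FRET substrate, fluorescence intensity.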
Assay [11] addresses 5-hydroxytryptamine receptor 2A (Homo sapiens) (UniProt P28223). As to the kind of experiment: 5-hydroxytryptamine receptor 2A (HTR2A) small molecule antagonists, cell-based qHTS assay (AID 1963586). Also: nearly all actives have a fitted effect of over 45% in size. In short, it runs like this:
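Antagonist-mode intracellular calcium assay: DOI (4 nM) added after 5 min compound pre-incubation at room temperature to dye-loaded HTR2A-CHO cells. Fluorescence followed for 3 min, sampled every second.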

Assay [12] deals with Muscarinic acetylcholine receptor M1 (Homo sapiens) (UniProt P11229). Briefly: Cholinergic receptor muscarinic 1 (CHRM1) small molecule agonists, cell-based qHTS assay (AID 1963589). Also: nearly all actives have a fitted effect of over 35% in size. The method in brief:
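CHO cells stably expressing human CHRM1 were loaded with calcium dye for 1 h at 37 C, then compound was added in agonist mode. Intracellular calcium fluorescence was followed kinetically at 1 s intervals. Fifteen concentrations were tested in three independent runs.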

The nature of assay [13]: cAMP Responsive Elements (CRE) small molecule agonists, cell-based qHTS assay (AID 1963590). In short, it runs like this: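 CRE-bla HEK 293T cells, 2,000/well in DMEM with 10% dialyzed FBS and 25 mM HEPES, pre-incubated 18 h at 37 C, then exposed to compound 3 h at 37 C. Beta-lactamase reporter read with LiveBLAzer B/G FRET substrate after 2 h at room temperature.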
For assay [14], the target named is Beta-2 adrenergic receptor (Homo sapiens) (UniProt P07550). As to the kind of experiment: Adrenergic beta2 receptor (ADRB2) small molecule antagonists, cell-based qHTS assay (AID 1963592). Also: series mostly up to about 92 µM; nearly all actives have a fitted effect of over 50% in size. In short, it runs like this:
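Cells (CHO, stable ADRB2 overexpression) incubated 18-20hr at 37C; compounds added from DMSO; agonist mix (1nM isoproterenol, 100uM IBMX, 25uM Ro-20-1724) added; 0.5hr RT; d2-cAMP and anti-cAMP-cryptate added; 1hr RT; 665/615 nm read.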

In assay [15] the target is D(2) dopamine receptor (Homo sapiens) (UniProt P14416). As to the kind of experiment: Dopamine D2 receptor (DRD2) small molecule agonists, cell-based qHTS assay (AID 1963594). Also: nearly all actives have a fitted effect of over 35% in size. In short, it runs like this: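 cAMP accumulation in DRD2-HEK293 cells measured by HTRF after 1 h detection; compounds added 10 min before NKH477 (200nM […]) forskolin-analogue stimulation, 30 min at room temperature, with Ro20-1724 present at 0.1 mM final.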
D(2) dopamine receptor (Homo sapiens), sequence (P14416 whole entry, looked up): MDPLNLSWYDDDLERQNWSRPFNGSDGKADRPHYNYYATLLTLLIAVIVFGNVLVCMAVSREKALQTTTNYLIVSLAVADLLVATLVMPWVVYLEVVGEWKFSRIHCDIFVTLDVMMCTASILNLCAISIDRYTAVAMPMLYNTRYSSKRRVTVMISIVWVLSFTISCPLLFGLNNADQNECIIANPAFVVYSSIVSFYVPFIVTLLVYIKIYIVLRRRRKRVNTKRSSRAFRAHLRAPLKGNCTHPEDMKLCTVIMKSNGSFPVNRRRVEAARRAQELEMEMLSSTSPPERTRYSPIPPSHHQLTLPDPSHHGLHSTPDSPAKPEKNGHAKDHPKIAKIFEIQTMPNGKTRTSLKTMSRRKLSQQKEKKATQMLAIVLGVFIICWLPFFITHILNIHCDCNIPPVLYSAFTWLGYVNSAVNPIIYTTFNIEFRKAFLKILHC

Assay [16] shares this target. Briefly: Dopamine D2 receptor (DRD2) small molecule antagonists, cell-based qHTS assay (AID 1963595; active = well fitted inhibition curve with a large enough effect in the signal ratio in the repeat runs, with a control signal flat; the % refers to the signal ratio). In short, it runs like this: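 Antagonist mode in DRD2-HEK293 cells: after compound addition with 0.1 mM Ro20-1724, cells received quinpirole (12 nM) and NKH477 (200 nM) for 30 min at room temperature; HTRF cAMP read after 1 h detection.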
The target in assay [17] is 5-hydroxytryptamine receptor 2A (Homo sapiens) (UniProt P28223). As to the kind of experiment: 5-hydroxytryptamine receptor 2A (HTR2A) small molecule agonists, cell-based qHTS assay (AID 1963587). Also: nearly all actives have a fitted effect of over 30% in size. The method in brief:
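Kinetic calcium-flux fluorescence (2 min, 1 sec intervals) after compound addition in agonist mode. HTR2A-CHO cells were cultured 18 h, then dye-loaded 1 h at 37 C.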

For assay [18], the target named is Muscarinic acetylcholine receptor M1 (Homo sapiens) (UniProt P11229). Briefly: Cholinergic receptor muscarinic 1 (CHRM1) small molecule antagonists, cell-based qHTS assay (AID 1963588). Also: nearly all actives have a fitted effect of over 40% in size. Also: potency is read from the fitted curve at half-maximal effect. In short, it runs like this: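 CHRM1-CHO calcium-flux assay, antagonist mode. Cells were seeded 18 h, dye-loaded 1 h at 37 C and given compound for 5 min at RT, then acetylcholine was added at 50nM. FDSS fluorescence was read 3 min; 15 concentrations, three runs.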
Muscarinic acetylcholine receptor M1 (Homo sapiens), sequence (P11229 whole entry, looked up): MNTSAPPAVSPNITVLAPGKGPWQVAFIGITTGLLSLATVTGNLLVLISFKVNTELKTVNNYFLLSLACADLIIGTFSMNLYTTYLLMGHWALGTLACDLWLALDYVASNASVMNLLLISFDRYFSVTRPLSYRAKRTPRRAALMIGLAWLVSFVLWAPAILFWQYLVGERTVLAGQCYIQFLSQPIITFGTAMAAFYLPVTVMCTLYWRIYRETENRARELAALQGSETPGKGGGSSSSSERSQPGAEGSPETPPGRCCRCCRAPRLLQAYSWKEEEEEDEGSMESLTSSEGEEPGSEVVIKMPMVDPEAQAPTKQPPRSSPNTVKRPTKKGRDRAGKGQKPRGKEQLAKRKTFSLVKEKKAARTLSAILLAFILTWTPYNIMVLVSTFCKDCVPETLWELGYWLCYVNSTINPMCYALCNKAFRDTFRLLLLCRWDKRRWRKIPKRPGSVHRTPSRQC

Assay [19] is described as follows: cAMP Responsive Elements (CRE) small molecule antagonists, cell-based qHTS assay (AID 1963591; active = well fitted inhibition curve with a large enough effect in the signal ratio in the repeat runs, not every such curve was filed as active; the % refers to the signal ratio). In short, it runs like this:
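CRE-bla HEK293T cells plated 18 h, then given compound plus NKH477 at 0.25 uM final for 3 h at 37C. Beta-lactamase reporter read with LiveBLAzer B/G FRET substrate after 2 h at room temperature.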

A short description of assay [20]: p53 small molecule agonists, cell-based qHTS assay with rat liver microsomes: qHTS cell viability counter screen (AID 1963580). Also: nearly all actives have a fitted effect of over 45% in size. In short, it runs like this:
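Intracellular ATP, by CellTiter-Glo luminescence, defines viability. HCT-116 p53RE-bla cells, 4,000 per well, were compound-treated in the presence of rat liver microsomes and NADPH for 16 h at 37 C.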

Results filed as inconclusive are left out. The source made the active and inactive calls. Unless noted, calls follow the shape of the full dose curve.

Gonadotropin-releasing hormone receptor (Homo sapiens), sequence (P30968 whole entry, looked up): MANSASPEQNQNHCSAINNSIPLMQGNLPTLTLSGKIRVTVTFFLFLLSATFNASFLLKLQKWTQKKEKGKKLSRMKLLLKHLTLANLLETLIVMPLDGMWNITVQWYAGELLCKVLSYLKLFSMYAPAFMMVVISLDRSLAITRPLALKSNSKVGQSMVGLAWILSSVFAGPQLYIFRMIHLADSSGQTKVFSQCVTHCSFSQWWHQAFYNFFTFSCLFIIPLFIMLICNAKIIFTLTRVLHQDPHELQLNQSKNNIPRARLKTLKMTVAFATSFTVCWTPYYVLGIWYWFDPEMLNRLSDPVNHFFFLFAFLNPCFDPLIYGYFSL
KiSS-1 receptor (Homo sapiens), sequence (Q969F8 whole entry, looked up): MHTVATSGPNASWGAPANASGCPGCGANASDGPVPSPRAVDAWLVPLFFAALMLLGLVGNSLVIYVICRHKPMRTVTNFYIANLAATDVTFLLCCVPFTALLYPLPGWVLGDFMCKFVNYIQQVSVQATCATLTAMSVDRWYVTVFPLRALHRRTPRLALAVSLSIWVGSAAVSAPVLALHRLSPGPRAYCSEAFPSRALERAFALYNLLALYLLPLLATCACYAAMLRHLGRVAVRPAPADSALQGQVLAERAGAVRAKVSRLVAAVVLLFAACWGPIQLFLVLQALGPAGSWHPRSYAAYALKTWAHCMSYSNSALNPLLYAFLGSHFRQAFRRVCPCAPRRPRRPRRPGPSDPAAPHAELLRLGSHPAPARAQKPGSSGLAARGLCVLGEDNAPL
5-hydroxytryptamine receptor 2A (Homo sapiens), sequence (P28223 whole entry, looked up): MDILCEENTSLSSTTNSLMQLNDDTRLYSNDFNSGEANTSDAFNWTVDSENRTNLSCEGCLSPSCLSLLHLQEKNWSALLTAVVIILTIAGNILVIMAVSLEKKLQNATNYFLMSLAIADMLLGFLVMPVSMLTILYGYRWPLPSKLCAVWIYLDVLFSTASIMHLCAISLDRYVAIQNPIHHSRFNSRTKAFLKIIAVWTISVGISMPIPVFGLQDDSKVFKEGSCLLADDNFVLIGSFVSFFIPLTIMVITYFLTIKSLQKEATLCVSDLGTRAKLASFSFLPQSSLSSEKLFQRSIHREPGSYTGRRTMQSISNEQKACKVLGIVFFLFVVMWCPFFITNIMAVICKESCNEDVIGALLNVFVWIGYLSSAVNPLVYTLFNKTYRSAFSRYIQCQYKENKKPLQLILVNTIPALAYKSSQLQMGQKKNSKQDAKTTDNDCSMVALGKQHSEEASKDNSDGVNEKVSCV
Beta-2 adrenergic receptor (Homo sapiens), sequence (P07550 whole entry, looked up): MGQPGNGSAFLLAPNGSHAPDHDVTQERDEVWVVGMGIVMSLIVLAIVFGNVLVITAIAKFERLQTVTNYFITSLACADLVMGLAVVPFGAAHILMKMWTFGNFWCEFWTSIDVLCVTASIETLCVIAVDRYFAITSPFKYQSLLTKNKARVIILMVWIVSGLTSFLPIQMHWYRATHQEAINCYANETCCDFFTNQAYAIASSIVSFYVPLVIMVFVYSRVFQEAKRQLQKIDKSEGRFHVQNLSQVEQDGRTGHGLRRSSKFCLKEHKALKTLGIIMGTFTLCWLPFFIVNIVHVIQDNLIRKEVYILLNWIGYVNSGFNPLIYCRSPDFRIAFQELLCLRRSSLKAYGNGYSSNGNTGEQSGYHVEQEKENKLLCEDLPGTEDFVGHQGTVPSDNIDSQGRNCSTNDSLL

Regarding `BrCCBr`, the Potency entry in assay [1], in assay [2], in [3], in assay [4], in assay [5] and in assay [6] was “inactive” each time. Further, the Potency result in assay [7], in assay [8], in assay [9], in [10], in assay [11] and in [12] was “inactive” throughout. In addition, the Potency result in [13], in assay [14], in [15] and in assay [16] was “inactive” throughout.

Consider `O=NN1CCOCC1`, for which the Potency result in [1], in [2], in [3], in assay [4], in assay [5] and in assay [6] was “inactive” throughout. Besides, the Potency result in assay [7], in assay [8], in [9], in assay [10], in assay [11] and in assay [17] was “inactive” each time. Besides, the Potency result in [18], in [12], in [13], in assay [19], in assay [14] and in assay [15] was “inactive” throughout. Further, the Potency result in assay [16] is “inactive”.

`COc1ccc(C(CN(C)C)C2(O)CCCCC2)cc1` (stereo unspecified): the Potency result in [1], in [2], in [3], in assay [4], in assay [5] and in assay [6] was “inactive” in each case. The Potency entry in assay [7], in assay [8], in assay [9], in assay [10], in assay [13] and in assay [19] was “inactive” throughout. Besides, the Potency result in assay [14], in [15] and in [16] was “inactive” each time.

On to `CCCBr`, for which the Potency entry in assay [1], in [2], in [3], in assay [4], in assay [5] and in [6] was “inactive” in each case. Also, the Potency entry in [7], in [20], in assay [9], in [10], in assay [11] and in assay [17] was “inactive” in each case. Besides, the Potency result in assay [18], in assay [12], in [13], in assay [19], in assay [14] and in assay [16] was “inactive” in each case.

Take `CCCCNC(=O)n1c(NC(=O)OC)nc2ccccc21`: the Potency result in assay [1], in assay [3], in assay [4], in assay [5], in [6] and in [7] was “inactive” throughout. Besides, the Potency result in assay [8], in [17], in assay [18], in assay [12], in assay [13] and in assay [19] was “inactive” throughout. The Potency result in assay [14] and in [16] was “inactive” each time. The Potency in [2] was 54.2 µM (active); in [10], 10.2 µM (active).

For the compound `CC1CC(CC2CCC(N)C(C)C2)CCC1N` (stereo unspecified), the Potency in assay [1] was 7.82 µM (active); in assay [18], 6.04 µM (active). Besides, the Potency result in assay [2], in assay [3], in assay [4], in assay [5], in [6] and in assay [7] was “inactive” each time. Moreover, the Potency entry in assay [20], in assay [9], in [10], in [11], in [17] and in [12] was “inactive” in each case. In addition, the Potency entry in assay [13], in [14] and in [16] was “inactive” in each case.

In the case of `O=c1n(Cl)c(=O)n(Cl)c(=O)n1Cl`, the Potency result in [1], in assay [2], in assay [3], in [4], in assay [5] and in assay [6] was “inactive” each time. The Potency result in assay [7], in assay [8], in assay [10], in assay [17], in assay [18] and in [12] was “inactive” in each case. Moreover, the Potency entry in assay [13], in [19], in [14], in assay [15] and in [16] was “inactive” each time.

Take `Clc1ccc(Cl)cc1`: the Potency entry in assay [1], in [2], in [3], in [4], in assay [5] and in assay [6] was “inactive” throughout. For the same compound, the Potency entry in [7], in [20], in assay [9], in assay [10], in assay [11] and in assay [17] was “inactive” in each case. The Potency entry in assay [12], in assay [13], in [19], in [14], in [15] and in [16] was “inactive” in each case.
